# Values joined by “and” are separate entries in the source; they are usually repeats but may differ in a detail not shown here. Equal entries are not always repeated. Results filed as inconclusive are left out. For part of these data: Measured potencies and affinities stand elsewhere. Active and inactive are the calls of the source.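 How the source made its calls, unless noted: active means at least 20% inhibition of 6-phosphogluconate dehydrogenase activity; inactive means the rest.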
# Columns and labels:
# [1] = liver-stage malaria parasite growth inhibition, primary screen, cell-based, HepG2, luciferase luminescence, HepG2 viability (AID 624349; in the data active means parasite load remaining mostly below about 12%, no sharp cut-off; inactive means mostly above about 10%;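 further: 100% = mean of DMSO negative control wells on the same plate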); conditions: P. berghei liver stage in HepG2, luciferase luminescence, concentration not given here; parasite load remaining: stronger effect = lower value; viability: measured here: HepG2 viability without parasites
# [2] = biological target: 6-phosphogluconate dehydrogenase, decarboxylating (Homo sapiens) (UniProt P52209); experiment: 6PGD enzyme inhibitors, primary screen, biochemical, human, recombinant enzyme, NADPH absorbance (AID 1159550); conditions: recombinant 6PGD, NADPH absorbance 341 nm; at 10 µM; stronger effect = higher value
# 6-phosphogluconate dehydrogenase, decarboxylating (Homo sapiens), sequence (P52209 whole entry, looked up): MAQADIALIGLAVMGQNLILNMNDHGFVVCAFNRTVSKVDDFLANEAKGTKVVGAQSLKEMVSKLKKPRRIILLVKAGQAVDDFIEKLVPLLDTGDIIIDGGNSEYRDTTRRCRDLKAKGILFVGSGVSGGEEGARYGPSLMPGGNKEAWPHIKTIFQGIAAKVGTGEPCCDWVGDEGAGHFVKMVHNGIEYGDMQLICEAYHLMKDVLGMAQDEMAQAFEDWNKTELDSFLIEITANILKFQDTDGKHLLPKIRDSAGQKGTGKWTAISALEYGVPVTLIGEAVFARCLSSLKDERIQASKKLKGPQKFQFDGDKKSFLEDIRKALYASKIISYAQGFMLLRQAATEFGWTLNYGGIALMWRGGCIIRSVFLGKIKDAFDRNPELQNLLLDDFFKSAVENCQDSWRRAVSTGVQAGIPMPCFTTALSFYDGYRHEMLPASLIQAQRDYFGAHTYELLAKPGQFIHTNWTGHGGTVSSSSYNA
# [3] = sensitizers of A549 cells to miR-34 induction, primary screen, imaging, A549 dox-inducible miR-34, nuclei and caspase counts (AID 1347080;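 active means compounds whose cell count with miR-34 switched on is under 0.7 times the count with it off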); conditions: A549 miR-34 inducible, Hoechst nuclei count, 48 h
# [4] = survival rescue of mitochondrial mutant cells in low glucose, primary screen, MELAS cybrids, Rieske KO mouse fibroblasts, CellTiter-Glo (AID 1508586;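 active means mean z-score across replicates of 1.96 or higher in either the MELAS or the Rieske mutant cell line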;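 further: z relative to plate mean and SD of compound and empty wells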)
# [5] = biological target: NAD(+) hydrolase SARM1 (Homo sapiens) (UniProt Q6SZW1); experiment: SARM1 TIR NADase inhibitors, cell lysate, NAD-Glo luminescence (AID 1508614;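 active means compound whose remaining NAD level is above about 45 nM, limit read from the data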); conditions: SAM-TIR HEK293T lysate NADase, at 1 µM, stronger effect = higher value
# NAD(+) hydrolase SARM1 (Homo sapiens), sequence (Q6SZW1 whole entry, looked up, the tested form may be a part): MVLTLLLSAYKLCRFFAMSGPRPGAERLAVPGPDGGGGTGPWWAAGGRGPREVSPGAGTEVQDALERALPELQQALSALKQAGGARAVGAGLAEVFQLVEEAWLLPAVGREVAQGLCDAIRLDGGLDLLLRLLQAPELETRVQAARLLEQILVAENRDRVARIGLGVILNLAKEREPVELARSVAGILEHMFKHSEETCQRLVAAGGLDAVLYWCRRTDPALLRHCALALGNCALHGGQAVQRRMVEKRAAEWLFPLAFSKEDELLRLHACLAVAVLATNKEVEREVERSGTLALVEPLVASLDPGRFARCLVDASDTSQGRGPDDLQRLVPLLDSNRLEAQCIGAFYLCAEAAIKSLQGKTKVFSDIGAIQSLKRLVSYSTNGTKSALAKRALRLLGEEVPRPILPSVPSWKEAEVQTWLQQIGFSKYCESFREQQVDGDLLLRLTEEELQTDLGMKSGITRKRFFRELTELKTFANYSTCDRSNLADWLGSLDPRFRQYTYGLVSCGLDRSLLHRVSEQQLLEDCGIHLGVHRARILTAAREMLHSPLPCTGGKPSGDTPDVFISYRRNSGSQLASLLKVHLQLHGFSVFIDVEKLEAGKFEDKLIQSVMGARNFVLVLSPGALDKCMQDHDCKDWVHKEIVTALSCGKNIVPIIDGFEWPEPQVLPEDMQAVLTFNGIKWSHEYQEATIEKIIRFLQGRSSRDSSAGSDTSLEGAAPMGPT
# [6] = biological target: Mitogen-activated protein kinase 7 (Homo sapiens) (UniProt Q13164); experiment: ERK5 transactivation activators in reporter cells, primary screen, cell-based, HTS (AID 1508626;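 active means luciferase signal above three times the same-plate solvent-only control wells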;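 further: luciferase driven by Gal4-ERK5 fusion binding five Gal4 sites before minimal TATA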); conditions: HeLa Gal4-ERK5 transactivation, 18 h, at 5 µM, stronger effect = higher value
# Mitogen-activated protein kinase 7 (Homo sapiens), sequence (Q13164 whole entry, looked up, the tested form may be a part): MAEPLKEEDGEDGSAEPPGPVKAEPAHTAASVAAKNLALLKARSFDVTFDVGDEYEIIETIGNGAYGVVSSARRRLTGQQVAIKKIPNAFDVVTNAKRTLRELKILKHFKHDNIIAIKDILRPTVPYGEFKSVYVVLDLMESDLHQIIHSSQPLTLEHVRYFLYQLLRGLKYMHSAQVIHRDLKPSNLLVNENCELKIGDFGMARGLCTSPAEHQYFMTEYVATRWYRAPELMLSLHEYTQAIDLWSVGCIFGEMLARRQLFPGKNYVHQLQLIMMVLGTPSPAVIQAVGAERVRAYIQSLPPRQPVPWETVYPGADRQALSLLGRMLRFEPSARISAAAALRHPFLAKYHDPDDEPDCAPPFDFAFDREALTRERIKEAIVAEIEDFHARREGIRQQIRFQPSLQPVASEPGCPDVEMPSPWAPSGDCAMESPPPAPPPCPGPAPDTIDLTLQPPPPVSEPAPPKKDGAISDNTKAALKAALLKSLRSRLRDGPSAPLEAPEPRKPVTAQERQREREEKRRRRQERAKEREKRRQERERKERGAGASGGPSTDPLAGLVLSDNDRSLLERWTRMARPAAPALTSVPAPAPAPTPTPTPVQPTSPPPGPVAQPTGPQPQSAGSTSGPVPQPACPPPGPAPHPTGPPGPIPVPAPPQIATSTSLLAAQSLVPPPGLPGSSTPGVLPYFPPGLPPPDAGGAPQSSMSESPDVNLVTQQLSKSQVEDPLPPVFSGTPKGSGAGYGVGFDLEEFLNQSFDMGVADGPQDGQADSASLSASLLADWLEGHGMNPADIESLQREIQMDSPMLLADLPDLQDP
# [7] = biological target: ATP-dependent translocase ABCB1 (Homo sapiens) (UniProt P08183); experiment: MDR1 (ABCB1) efflux transporter inhibition, cell-based (AID 377; in the data active means fluorescence slope change above about 50%); conditions: MDR1-expressing cells, fluorescent substrate accumulation slope; stronger effect = higher value; concentration not given here
# ATP-dependent translocase ABCB1 (Homo sapiens), sequence (P08183 whole entry, looked up): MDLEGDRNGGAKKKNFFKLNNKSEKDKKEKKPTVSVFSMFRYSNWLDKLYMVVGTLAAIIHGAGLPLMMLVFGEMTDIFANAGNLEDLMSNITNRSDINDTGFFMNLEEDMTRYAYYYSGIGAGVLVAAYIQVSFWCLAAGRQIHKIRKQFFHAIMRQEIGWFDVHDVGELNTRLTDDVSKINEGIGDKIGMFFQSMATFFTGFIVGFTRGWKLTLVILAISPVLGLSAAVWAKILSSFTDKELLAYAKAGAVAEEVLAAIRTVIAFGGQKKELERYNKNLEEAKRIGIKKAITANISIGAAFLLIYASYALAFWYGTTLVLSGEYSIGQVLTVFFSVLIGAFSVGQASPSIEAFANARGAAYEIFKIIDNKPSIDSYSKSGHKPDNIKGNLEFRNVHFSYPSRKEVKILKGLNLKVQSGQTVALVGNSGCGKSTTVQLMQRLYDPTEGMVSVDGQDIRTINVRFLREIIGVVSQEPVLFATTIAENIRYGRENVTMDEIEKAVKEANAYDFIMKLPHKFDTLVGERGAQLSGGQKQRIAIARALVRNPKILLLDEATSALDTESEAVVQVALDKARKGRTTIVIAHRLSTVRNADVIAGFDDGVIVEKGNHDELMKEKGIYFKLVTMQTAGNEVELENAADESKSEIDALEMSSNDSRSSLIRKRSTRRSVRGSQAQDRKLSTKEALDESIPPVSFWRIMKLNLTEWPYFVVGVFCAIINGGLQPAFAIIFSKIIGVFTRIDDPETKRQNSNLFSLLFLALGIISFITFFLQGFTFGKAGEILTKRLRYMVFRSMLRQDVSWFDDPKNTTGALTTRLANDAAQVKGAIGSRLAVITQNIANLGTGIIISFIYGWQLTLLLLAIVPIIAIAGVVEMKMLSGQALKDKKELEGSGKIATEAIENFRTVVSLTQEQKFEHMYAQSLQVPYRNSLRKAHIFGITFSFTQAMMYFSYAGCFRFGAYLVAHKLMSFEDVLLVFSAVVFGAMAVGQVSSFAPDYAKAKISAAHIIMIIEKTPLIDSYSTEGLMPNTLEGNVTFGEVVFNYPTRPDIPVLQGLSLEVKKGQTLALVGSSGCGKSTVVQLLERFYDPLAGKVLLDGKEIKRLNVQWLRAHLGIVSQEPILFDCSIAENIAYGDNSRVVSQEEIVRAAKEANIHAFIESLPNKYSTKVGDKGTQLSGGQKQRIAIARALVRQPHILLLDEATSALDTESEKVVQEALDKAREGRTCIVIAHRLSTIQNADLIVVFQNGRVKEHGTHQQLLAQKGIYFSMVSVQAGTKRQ
# [8] = polyglutamine-triggered caspase-3 activation inhibitors, cell-based (AID 1583); conditions: polyglutamine-induced caspase-3 activation, cell assay; stronger effect = higher value;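 tested at 10 µM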
# [9] = suppressors of polyQ aggregation in yeast, 75Q-TubU reporter (AID 1593); conditions: Yeast 75Q polyglutamine aggregation reporter
# [10] = rescue of polyQ-huntingtin neuronal dysfunction in worms, whole organism, C. elegans mechanosensory neurons, N-terminal huntingtin (AID 1599); conditions: touch response, stronger effect = higher value
# [11] = inhibitors of mitochondrial cytochrome c release, biochemical, purified mitochondria (AID 1603); conditions: stronger effect = lower value;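 further: mouse liver mitochondria challenged with calcium chloride; signal normalized to the plate average as 100%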
# [12] = inhibitors of polyQ protein aggregation (AID 1604); conditions: polyglutamine-induced protein aggregation inhibition assay; stronger effect = higher value; tested at 2.5 µM
# [13] = enhancers of glutamate uptake in motor neurons, MN-1 cell line (AID 1612); conditions: MN-1 motor neuron cells, stronger effect = higher value;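 further: tested at 1 µM final; 0% = mean of DMSO vehicle wells on each plate; positive means more glutamate uptake than control and negative means less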
# [14] = reducers of polyQ inclusions in PC12 cells, cell-based, NGF-treated PC12, GFPQ80 (AID 1614); conditions: PC12 NGF-treated GFP-polyQ80 inclusion reduction;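 further: lower means fewer inclusions and 0 means no inclusions at all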
# [15] = suppressors of polyglutamine aggregation in yeast, 75Q-TubH (AID 1616); conditions: S. cerevisiae 75Q-TubH polyglutamine aggregation suppression; stronger effect = higher value
# [16] = hESC survival regulators, cell-based (AID 493140; call rule not given here;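 further: cells exposed to compounds for four days before counting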); conditions: human embryonic stem cell survival screen; stronger effect = higher value
# [17] = circadian clock period modulators, cell-based, LOPAC library, luminescence reporter (AID 2774; call rule not given here;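 further: values are relative to mean of DMSO wells on each plate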); conditions: circadian reporter cells, at 7 µM, actives lie on both sides
# [18] = system: Hepatitis C virus NS3 helicase; experiment: HCV NS3 helicase inhibitors, primary screen, biochemical, fluorescence polarization, LOPAC1280 library (AID 687035; in the data active means inhibition above about 37%); conditions: Purified HCV NS3 helicase, Cy5-dT15 ssDNA binding fluorescence polarization; stronger effect = higher value; concentration not given here
# [19] = Cy5 fluorescence quenching or enhancement artefacts, artefact control for HCV NS3 helicase inhibitor project, biochemical, LOPAC1280 (AID 687037; call rule not given here); conditions: Cy5-DNA-NS3h complex fluorescence interference counterscreen
# [20] = phospholipid biosynthesis inhibitors in animal cells, primary screen, cell-based, LOPAC library, screen 4 (AID 1347384; call rule not given here); conditions: phospholipid biosynthesis inhibition screen, at 10 µM
# [21] = viability rescue of complex I mutant cybrids, primary screen, cell-based, galactose medium, ATP luminescence (AID 1645843;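 active means z-score of at least 1.8 in each of two replicates, scored against plate mean and spread of sample wells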;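 further: positive z means more ATP and so rescue of galactose-driven cybrid death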); conditions: complex I mutant cybrid cells, 72 h, stronger effect = higher value
# [22] = stronger effect = lower value, cell number ratio, induced over uninduced
# [23] = measured here: relative caspase fold change +Dox/-Dox
# [24] = measured here: total cells with miR-34 induction, stronger effect = lower value
# [25] = measured here: total cells without miR-34 induction
# [26] = MELAS cybrid survival, CellTiter-Glo 48 h, stronger effect = higher value
# [27] = Rieske KO mouse fibroblast survival, CellTiter-Glo 72 h
structure (smiles),measurement,setting,value
NCC[C@H](O)C(=O)N[C@@H]1C[C@H](N)[C@@H](O[C@H]2O[C@H](CN)[C@@H](O)[C@H](O)[C@H]2O)[C@H](O)[C@H]1O[C@H]1O[C@H](CO)[C@@H](O)[C@H](N)[C@H]1O,parasite load remaining,[1],126% (inactive)
same,viability,[1],113%
same,inhibition,[2],-15.3% (inactive)
same,fold change,[3]; [22],0.816 (inactive)
same,fold change,[3]; [23],1.79
same,cell count,[3]; [24],8210
same,cell count,[3]; [25],10100
same,z-score,[4]; [26],-0.451 (inactive)
same,z-score,[4]; [27],-0.0793
same,remaining NAD,[5],10 nM (inactive)
same,luciferase signal,[6],60 AU (inactive)
CC(Oc1ccccc1)C(=O)N[C@@H]1C(=O)N2[C@@H]1SC(C)(C)[C@@H]2C(=O)O (stereo not given in full),fluorescence slope change,[7],56.9% (active)
same,inhibition,[8],11.2%
same,score,[9],1.4
same,rescue above control,[10],-10.5
same,cytochrome c release ratio,[11],1.15
same,inhibition of aggregation,[12],78.9%
same,glutamate uptake change,[13],10.6%
same,inclusion score,[14],2
same,aggregation suppression score,[15],1.29
same,survival,[16],7.92 (inactive)
same,parasite load remaining,[1],116% (inactive) and 55% (inactive)
same,viability,[1],109% and 84.1%
same,inhibition,[2],1.89% (inactive)
same,fold change,[3]; [22],0.935 (inactive) and 0.907 (inactive)
same,fold change,[3]; [23],1.21 and 2.74
same,cell count,[3]; [24],8390 and 12400
same,cell count,[3]; [25],8980 and 13600
same,z-score,[4]; [26],-0.192 (inactive)
same,z-score,[4]; [27],-0.917
same,remaining NAD,[5],10 nM (inactive)
same,luciferase signal,[6],36 AU (inactive)
C=C1CC[C@H](O)C/C1=C/C=C1\CCC[C@]2(C)[C@@H]([C@H](C)/C=C/[C@H](C)C(C)C)CC[C@@H]12,fluorescence slope change,[7],66.6% (active)
same,parasite load remaining,[1],50.6% (inactive)
same,viability,[1],130%
same,inhibition,[2],12.3% (inactive)
same,fold change,[3]; [22],0.934 (inactive)
same,fold change,[3]; [23],1.53
same,cell count,[3]; [24],7580
same,cell count,[3]; [25],8110
same,remaining NAD,[5],10 nM (inactive)
same,luciferase signal,[6],144 AU (inactive)
O=C(N[C@@H](Cc1ccccc1)C(=O)CCl)OCc1ccccc1,period change,[17],-0.215 h (inactive)
same,inhibition,[18],0% (inactive)
same,fluorescence ratio (interference),[19],1 (inactive)
same,inhibition,[2],6.1% (inactive)
same,fold change,[3]; [22],1.3 (inactive)
same,fold change,[3]; [23],1.36
same,cell count,[3]; [24],816
same,cell count,[3]; [25],626
same,outcome,[20],inactive
same,z-score,[21],-1.33 (inactive)
CC(=O)N[C@@H](Cc1ccccc1)C(=O)O,inhibition,[2],-1.76% (inactive)
same,fold change,[3]; [22],0.922 (inactive)
same,fold change,[3]; [23],1.14
same,cell count,[3]; [24],8280
same,cell count,[3]; [25],8980
Oc1cc2c(cc1O)[C@@H]1c3ccc(O)c(O)c3OC[C@]1(O)C2,inhibition,[2],1.84% (inactive)
same,fold change,[3]; [22],0.884 (inactive)
same,fold change,[3]; [23],0.956
same,cell count,[3]; [24],9250
same,cell count,[3]; [25],10500
same,z-score,[4]; [26],-0.379 (inactive)
same,z-score,[4]; [27],0.131
same,luciferase signal,[6],28 AU (inactive)
C[C@@H]1O[C@@H](O[C@H]2[C@H](Oc3cc(O)c4c(c3)O[C@H](c3ccc(O)cc3)CC4=O)O[C@H](CO)[C@@H](O)[C@@H]2O)[C@H](O)[C@H](O)[C@H]1O,fluorescence slope change,[7],21.6% (inactive)
same,inhibition,[8],-1.5%
same,score,[9],1.92
same,cytochrome c release ratio,[11],1.05
same,inhibition of aggregation,[12],82.5%
same,glutamate uptake change,[13],6.96%
same,inclusion score,[14],2
same,aggregation suppression score,[15],1.02
same,survival,[16],7.67 (inactive)
same,parasite load remaining,[1],153% (inactive) and 66.6% (inactive)
same,viability,[1],111% and 77.6%
same,inhibition,[2],4.72% (inactive)
same,fold change,[3]; [22],0.866 (inactive)
same,fold change,[3]; [23],1.55
same,cell count,[3]; [24],9380
same,cell count,[3]; [25],10800
same,luciferase signal,[6],60 AU (inactive)
CC1CCCC(C)N1NC(=O)c1ccc(Cl)c(S(N)(=O)=O)c1 (stereo not given),inhibition,[8],16.7%
same,score,[9],1.67
same,rescue above control,[10],-10.1
same,cytochrome c release ratio,[11],0.96
same,inhibition of aggregation,[12],25.5%
same,glutamate uptake change,[13],-0.09%
same,inclusion score,[14],2
same,aggregation suppression score,[15],1.2
same,survival,[16],5.92 (inactive)
same,parasite load remaining,[1],92.4% (inactive) and 77.2% (inactive)
same,viability,[1],76.8% and 96.5%
same,inhibition,[2],6.91% (inactive)
same,fold change,[3]; [22],0.9 (inactive)
same,fold change,[3]; [23],4.97
same,cell count,[3]; [24],7530
same,cell count,[3]; [25],8360
O=C(/C=C/c1ccc(O)c(O)c1)O[C@@H]1C[C@](O)(C(=O)O)C[C@@H](O)[C@H]1O,fluorescence slope change,[7],18.7% (inactive)
same,survival,[16],22.8 (inactive)
same,parasite load remaining,[1],105% (inactive) and 63.3% (inactive)
same,viability,[1],94.7% and 73.7%
same,inhibition,[2],-7.84% (inactive)
same,fold change,[3]; [22],0.882 (inactive) and 0.998 (inactive)
same,fold change,[3]; [23],1.35 and 0.827
same,cell count,[3]; [24],9710 and 5820
same,cell count,[3]; [25],11000 and 5830
same,luciferase signal,[6],56 AU (inactive)
CN[C@@H]1[C@H](O[C@H]2[C@H](O[C@H]3[C@H](O)[C@@H](O)[C@H](N=C(N)N)[C@@H](O)[C@@H]3N=C(N)N)O[C@@H](C)[C@]2(O)CO)O[C@@H](CO)[C@H](O)[C@H]1O,inhibition,[2],-14.8% (inactive)
same,remaining NAD,[5],10 nM (inactive)
same,luciferase signal,[6],68 AU (inactive)
C[C@@H]1O[C@@H](OC[C@H]2O[C@@H](Oc3c(-c4ccc(OCCO)c(OCCO)c4)oc4cc(OCCO)cc(O)c4c3=O)[C@H](O)[C@@H](O)[C@@H]2O)[C@H](O)[C@H](O)[C@H]1O,inhibition,[2],-5.09% (inactive)
same,remaining NAD,[5],10 nM (inactive)
same,luciferase signal,[6],72 AU (inactive)
C=C(C)[C@@H]1CC[C@]2(CO)CC[C@]3(C)[C@H](CC[C@@H]4[C@@]5(C)CC[C@H](O)C(C)(C)[C@@H]5CC[C@]43C)[C@@H]12,parasite load remaining,[1],104% (inactive)
same,viability,[1],78.6%
same,inhibition,[2],1.58% (inactive)
same,fold change,[3]; [22],0.941 (inactive)
same,fold change,[3]; [23],0.65
same,cell count,[3]; [24],8530
same,cell count,[3]; [25],9060
same,luciferase signal,[6],44 AU (inactive)
CO/N=C(\C(=O)N[C@@H]1C(=O)N2C(C(=O)O)=C(CSc3nc(=O)c(O)nn3C)CSC12)c1csc(N)n1 (stereo not given in full),period change,[17],0.08 h (inactive)
same,inhibition,[2],-13.8% (inactive)
same,fold change,[3]; [22],1.02 (inactive)
same,fold change,[3]; [23],1.74
same,cell count,[3]; [24],10200
same,cell count,[3]; [25],9980
same,z-score,[21],0.175 (inactive)
NC[C@@H]1O[C@H](O[C@H]2[C@@H](O)[C@H](O[C@@H]3[C@@H](O)[C@H](N)C[C@H](N)[C@H]3O[C@H]3O[C@H](CO)[C@@H](O)[C@H](O)[C@H]3N)O[C@@H]2CO)[C@H](N)[C@@H](O)[C@@H]1O,inhibition,[2],-8.11% (inactive)
same,remaining NAD,[5],10 nM (inactive)
same,luciferase signal,[6],80 AU (inactive)
CC(=O)OCC(=O)[C@@]1(O)CC[C@H]2[C@@H]3CCC4=CC(=O)CC[C@]4(C)[C@@]3(F)[C@@H](O)C[C@@]21C,survival,[16],16.7 (inactive)
same,parasite load remaining,[1],136% (inactive)
same,viability,[1],91.3%
same,inhibition,[2],-10.7% (inactive)
same,remaining NAD,[5],10 nM (inactive)
same,luciferase signal,[6],84 AU (inactive)
CC(=O)OCC(=O)[C@@]12OC3(CCCC3)O[C@@H]1C[C@H]1[C@@H]3CCC4=CC(=O)C=C[C@]4(C)[C@@]3(F)[C@@H](O)C[C@@]12C,inhibition,[2],2.31% (inactive)
same,z-score,[4]; [26],0.316 (inactive)
same,z-score,[4]; [27],0.335
same,remaining NAD,[5],10 nM (inactive)
same,luciferase signal,[6],44 AU (inactive)
CC12CC[C@H](CC1=O)C2(C)C,parasite load remaining,[1],74.1% (inactive) and 58.3% (inactive)
same,viability,[1],75% and 94.1%
same,inhibition,[2],13.3% (inactive)
same,fold change,[3]; [22],0.849 (inactive)
same,fold change,[3]; [23],0.856
same,cell count,[3]; [24],10900
same,cell count,[3]; [25],12800
